Experimental data reported in PubChem BioAssay (NCI).
Compounds without any hit were thinned out: in the full panel of roughly 79,000, 15% have a hit. Calls of active or inactive are those of the source. Cut-off read from the data, not from the text of the source: active = growth inhibition above about 70%; inactive = the rest.

Tests used:
[1] = NCI Yeast Anticancer Drug Screen. Data for the sgs1 strain (AID 173);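 note: 0% = growth of vehicle-only control cultures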; conditions: S. cerevisiae sgs1 mutant, active compounds read high
Summary of the method: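 A genetically defined yeast mutant is incubated with the test compound, and its growth is compared to that of the same strain given vehicle.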

[2] = NCI Yeast Anticancer Drug Screen. Data for the mlh1 rad18 strain (AID 175); conditions: S. cerevisiae mlh1 rad18 strain growth inhibition, active compounds read high
Summary of the method: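 Steps: expose repair-defective yeast to compound; measure growth; express inhibition against vehicle-treated controls.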

[3] = NCI Yeast Anticancer Drug Screen. Data for the rad18 strain (AID 177); conditions: S. cerevisiae rad18 mutant growth inhibition, active compounds read high
Summary of the method: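 Measured value is growth inhibition of a yeast strain bearing a DNA repair alteration, referenced to vehicle-treated cells.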

[4] = NCI Yeast Anticancer Drug Screen. Data for the rad52 strain (AID 147);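 note: 0% = growth of vehicle-treated control cultures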; conditions: S. cerevisiae rad52 mutant growth inhibition, active compounds read high
Summary of the method: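 Here a repair-compromised yeast strain receives each compound; its growth is then quantified and normalised to vehicle-only controls.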

[5] = NCI Yeast Anticancer Drug Screen. Data for the rad50EPP+ strain (AID 151);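 note: 0% = growth of vehicle-treated control cultures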; conditions: S. cerevisiae rad50 mutant strain, active compounds read high
Summary of the method: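 Read-out is yeast growth inhibition relative to vehicle; cells used were the rad50EPP+ strain.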

[6] = NCI Yeast Anticancer Drug Screen. Data for the mgt1 strain (AID 153); conditions: S. cerevisiae mgt1 mutant growth inhibition, active compounds read high
Summary of the method: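 Measured: inhibition of mgt1 yeast growth by compound, normalized to vehicle-treated cultures.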

[7] = NCI Yeast Anticancer Drug Screen. Data for the rad50 strain (AID 155);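 note: 0% = growth of vehicle-only cultures of the same strain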; conditions: S. cerevisiae rad50 strain growth inhibition, active compounds read high
Summary of the method: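 Cells are treated with compound, grown, and their growth is then scored against vehicle-only cultures of the same repair-deficient yeast strain.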

[8] = NCI Yeast Anticancer Drug Screen. Data for the mec2-1 strain (AID 157); conditions: S. cerevisiae mec2-1 strain, active compounds read high
Summary of the method: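 Using mec2-1 yeast: add compound, measure growth, express inhibition versus vehicle-treated cultures.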

[9] = NCI Yeast Anticancer Drug Screen. Data for the rad14 strain (AID 159);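 note: 0% = growth of vehicle-treated control cultures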; conditions: S. cerevisiae rad14 strain growth inhibition, active compounds read high
Summary of the method: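 Readout: yeast growth inhibition, referenced to vehicle-only cultures. Strain bears a defined alteration in DNA damage repair.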

[10] = NCI Yeast Anticancer Drug Screen. Data for the sgs1 mgt1 strain (AID 161);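 note: 0% = growth of cultures given vehicle only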; conditions: S. cerevisiae sgs1 mgt1 strain, active compounds read high
Summary of the method: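 Yeast cells carrying a defined DNA-repair defect were exposed to test compounds. Growth inhibition was measured relative to vehicle-treated controls.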

[11] = NCI Yeast Anticancer Drug Screen. Data for the CLN2oe strain (AID 163);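 note: 0% = growth of vehicle-only control cultures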; conditions: S. cerevisiae CLN2oe strain, active compounds read high
Summary of the method: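 Whole-cell yeast growth assay. A strain engineered for altered cell-cycle control received compound, and inhibition relative to vehicle-treated cultures was recorded.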

[12] = NCI Yeast Anticancer Drug Screen. Data for the cln2 rad14 strain (AID 165);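 note: 0% = growth equal to vehicle treated cultures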; conditions: S. cerevisiae cln2 rad14 strain, active compounds read high
Summary of the method: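 Yeast strain cln2 rad14, bearing defects in cell cycle control and DNA repair, serves as the test system; values reflect growth inhibition compared with vehicle.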

[13] = NCI Yeast Anticancer Drug Screen. Data for the bub3 strain (AID 167); conditions: S. cerevisiae bub3 mutant strain, active compounds read high
Summary of the method: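 Part of a panel of yeast mutants defective in DNA damage repair or cell cycle regulation. Each strain is grown with compound, and inhibition is calculated relative to solvent-treated cultures.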

[14] = NCI Yeast Anticancer Drug Screen. Data for the wt2 strain (AID 169);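 note: 0% = growth of vehicle-treated yeast cultures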; conditions: S. cerevisiae wt2 strain growth inhibition, active compounds read high
Summary of the method: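 Treated yeast vs. vehicle-treated yeast: growth inhibition determined.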

[15] = NCI Yeast Anticancer Drug Screen. Data for the mlh1 strain (AID 171);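 note: 0% = growth of vehicle-treated control cultures of the same strain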; conditions: S. cerevisiae mlh1 strain growth inhibition, active compounds read high
Summary of the method: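 A yeast strain with a defined genetic lesion serves as the test organism. Cultures receive compound or vehicle, and growth is measured.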

[16] = at 5.0 µM (retest, dose inferred, filed as 0.5)
[17] = at 50.0 µM (retest, dose inferred, filed as 5.0)

Measured: growth inhibition

OC(CC(O)(C(F)(F)F)C(F)(F)F)c1ccc(C(O)CC(O)(C(F)(F)F)C(F)(F)F)cc1 (centres undefined)
active: [1]; at 11.0 µM 87% | [1]; at 33.0 µM 99% | [1]; at 100.0 µM 99% | [2]; [17] 99% | [2]; at 50.0 µM 99.3% | [3]; at 11.0 µM 91% | [3]; at 33.0 µM 98% | [3]; at 100.0 µM 97%
inactive: [1]; at 1.2 µM 26% | [1]; at 3.7 µM 26% | [2]; [16] 47% | [3]; at 1.2 µM 40% | [3]; at 3.7 µM 41%

O=C(Cc1ccccc1)NNc1nc(NNC(=O)c2ccncc2)nc(Nc2ccc([N+](=O)[O-])cc2)n1
active: [7]; at 50.0 µM 71.5% | [10]; at 50.0 µM 87.3% | [13]; at 50.0 µM 77.7% | [2]; at 50.0 µM 86.2%
inactive: [4]; at 1.2 µM 23% | [4]; at 3.7 µM 29% | [4]; at 11.0 µM 68% | [4]; at 33.0 µM 59% | [4]; at 100.0 µM 54% | [5]; at 1.2 µM 4% | [5]; at 3.7 µM 10% | [5]; at 11.0 µM 11% | [5]; at 33.0 µM 11% | [5]; at 100.0 µM -3% | [6]; at 1.2 µM 4% | [6]; at 3.7 µM 13% | [6]; at 11.0 µM 52% | [6]; at 33.0 µM 62% | [6]; at 100.0 µM 56% | [7]; at 1.2 µM 2% | [7]; at 3.7 µM 9% | [7]; [16] 8% | [7]; at 11.0 µM 21% | [7]; at 33.0 µM 25% | [7]; [17] 54% | [7]; at 100.0 µM 21% | [8]; at 1.2 µM 3% | [8]; at 3.7 µM 9% | [8]; [16] 3% | [8]; at 11.0 µM 27% | [8]; at 33.0 µM 34% | [8]; [17] 18% | [8]; at 50.0 µM 47% | [8]; at 100.0 µM 23% | [9]; at 1.2 µM -3% | [9]; at 3.7 µM 2% | [9]; at 11.0 µM 12% | [9]; at 33.0 µM 14% | [9]; at 100.0 µM 11% | [10]; [16] 0% | [10]; [17] 41% | [11]; at 1.2 µM -8% | [11]; at 3.7 µM -4% | [11]; at 11.0 µM 8% | [11]; at 33.0 µM 11% | [11]; at 100.0 µM 7% | [12]; [16] 42% | [12]; [17] 3% | [12]; at 50.0 µM 64.3% | [13]; at 1.2 µM -2% | [13]; at 3.7 µM -4% | [13]; [16] 6% | [13]; at 11.0 µM 11% | [13]; at 33.0 µM 17% | [13]; [17] 40% | [13]; at 100.0 µM 15% | [14]; at 1.2 µM -3% | [14]; at 3.7 µM 10% | [14]; at 11.0 µM 41% | [14]; at 33.0 µM 57% | [14]; at 100.0 µM 61% | [15]; at 1.2 µM -3% | [15]; at 3.7 µM 8% | [15]; at 11.0 µM 42% | [15]; at 33.0 µM 58% | [15]; at 100.0 µM 55% | [1]; at 1.2 µM 10% | [1]; at 3.7 µM 32% | [1]; at 11.0 µM 63% | [1]; at 33.0 µM 69% | [1]; at 100.0 µM 64% | [2]; [16] 7% | [2]; [17] 36% | [3]; at 1.2 µM 9% | [3]; at 3.7 µM 26% | [3]; at 11.0 µM 50% | [3]; at 33.0 µM 57% | [3]; at 100.0 µM 49%

Oc1ccc(N=Nc2ccc(Cl)cc2)cc1
active: [4]; at 11.0 µM 97% | [4]; at 33.0 µM 98% | [4]; at 100.0 µM 98% | [5]; at 33.0 µM 98% | [5]; at 100.0 µM 97% | [6]; at 33.0 µM 99% | [6]; at 100.0 µM 99% | [7]; at 11.0 µM 94% | [7]; at 33.0 µM 99% | [7]; [17] 99% | [7]; at 50.0 µM 99.5% | [7]; at 100.0 µM 98% | [8]; at 11.0 µM 90% | [8]; at 33.0 µM 99% | [8]; [17] 98% | [8]; at 50.0 µM 98.2% | [8]; at 100.0 µM 99% | [9]; at 33.0 µM 99% | [9]; at 100.0 µM 98% | [10]; [17] 99% | [10]; at 50.0 µM 98.7% | [11]; at 11.0 µM 97% | [11]; at 33.0 µM 99% | [11]; at 100.0 µM 99% | [12]; [17] 99% | [12]; at 50.0 µM 99.5% | [13]; [16] 81% | [13]; at 11.0 µM 94% | [13]; at 33.0 µM 99% | [13]; [17] 99% | [13]; at 50.0 µM 99.2% | [13]; at 100.0 µM 99% | [14]; at 11.0 µM 93% | [14]; at 33.0 µM 99% | [14]; at 100.0 µM 99% | [15]; at 11.0 µM 77% | [15]; at 33.0 µM 99% | [15]; at 100.0 µM 99% | [1]; at 11.0 µM 87% | [1]; at 33.0 µM 99% | [1]; at 100.0 µM 98% | [2]; [17] 99% | [2]; at 50.0 µM 99.4% | [3]; at 11.0 µM 77% | [3]; at 33.0 µM 99% | [3]; at 100.0 µM 97%
inactive: [4]; at 1.2 µM 3% | [4]; at 3.7 µM 23% | [5]; at 1.2 µM 8% | [5]; at 3.7 µM 12% | [5]; at 11.0 µM 50% | [6]; at 1.2 µM -3% | [6]; at 3.7 µM 4% | [6]; at 11.0 µM 61% | [7]; at 1.2 µM 1% | [7]; at 3.7 µM 30% | [7]; [16] -27% | [8]; at 1.2 µM 8% | [8]; at 3.7 µM 15% | [8]; [16] -13% | [9]; at 1.2 µM 2% | [9]; at 3.7 µM 7% | [9]; at 11.0 µM 60% | [10]; [16] -10% | [11]; at 1.2 µM 25% | [11]; at 3.7 µM 45% | [12]; [16] -6% | [13]; at 1.2 µM 57% | [13]; at 3.7 µM 65% | [14]; at 1.2 µM -1% | [14]; at 3.7 µM 5% | [15]; at 1.2 µM 4% | [15]; at 3.7 µM 2% | [1]; at 1.2 µM 0% | [1]; at 3.7 µM 7% | [2]; [16] 6% | [3]; at 1.2 µM 0% | [3]; at 3.7 µM 3%
